PubChem BioAssay
Calls of active or inactive are those of the source. How the calls were made is not given here.

Each compound was assayed against Protein kinase 7 (PK7), Plasmodium falciparum 3D7 (PF3D7_0213400) (UniProt Q7YTF7) (assay: inhibition of Plasmodium PK7 catalytic activity – biochemical, TCAMS antimalarial set, Kinase-Glo luminescence (AID 1159587)). Conditions: recombinant PfPK7, Kinase-Glo ATP depletion luminescence.
Chain of Protein kinase 7 (PK7), Plasmodium falciparum 3D7 (PF3D7_0213400) (Q7YTF7 1-343): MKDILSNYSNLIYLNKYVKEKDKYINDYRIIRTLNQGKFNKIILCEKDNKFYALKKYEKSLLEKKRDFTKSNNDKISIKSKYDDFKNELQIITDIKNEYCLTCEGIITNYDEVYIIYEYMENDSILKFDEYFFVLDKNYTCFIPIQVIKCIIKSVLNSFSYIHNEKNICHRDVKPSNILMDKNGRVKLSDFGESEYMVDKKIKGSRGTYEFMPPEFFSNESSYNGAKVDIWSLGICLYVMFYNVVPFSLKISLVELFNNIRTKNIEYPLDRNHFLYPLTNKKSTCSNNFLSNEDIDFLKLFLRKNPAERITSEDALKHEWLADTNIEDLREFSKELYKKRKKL

outcome, inactive:
O=C(C=Cc1ccc(F)cc1)N1CCN(S(=O)(=O)c2ccc(Cl)cc2)CC1
N#Cc1ccc2c(c1)CCN(CCC1CCC(NC(=O)Nc3ccnc4ccccc34)CC1)C2 (stereo not given)
Nc1ncc(-c2ccsc2)c2ccc(-c3ccc4cn[nH]c4c3)cc12
O=c1cc(NC[C@H]2CCC[C@@H]2NCc2cc(Br)cc(Br)c2)[nH]c2ccccc12
COc1ccc(NC(=O)Nc2cccc(-c3cccc(-c4nc5ccc(F)cc5[nH]4)c3)c2)cc1
OC(CNc1ccnc(Nc2ccccc2)n1)c1cccc(C(F)(F)F)c1 (stereo not given)
COc1ccc(CNC2CCCC2)cc1-c1ccc(S(=O)(=O)NCCN2CCCC2)s1
Cc1cccc2[nH]c(-c3ccc(-c4ccc(NC(=O)Nc5cccc(C#N)c5)cc4)cc3)nc12
CC(C)(C)N1CCC(N(Cc2ccc(-c3ccc(C(F)(F)F)cc3)cc2)C(=O)Cn2c(CCc3cccc(F)c3F)nc(=O)c3cccnc32)CC1
CCc1c(CCNCCc2cccc(CCNCCc3ccc(OC)c(OC)c3CC)c2)ccc(OC)c1OC
